{"source": "the supplement of paper PMC11219838", "data": [{"tested_on": "Caenorhabditis elegans L1 (N2)", "test": "survival and reproduction score of C. elegans L1 (0: 0-10 living worms, 1: 11-20, 2: 21-50, 3: >50, 4: overgrown) (score 0-4); higher = more worms, less nematicidal, active = 1 or less; extreme values may be limits of the assay", "conditions": "60 µM; 6 days; temperature: 20 °C", "summary_of_the_method": "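Worm survival and reproduction were recorded as an ordinal score of living worms per well, read under a dissection microscope. Each 96-well well held about 20 synchronized C. elegans N2 L1s with E. coli HB101 in liquid NGM and compound at 60 µM final (0.6% v/v DMSO), sealed and shaken at 200 rpm, 20 °C, for 6 days. Scores ranged from 0 (0–10 worms) to 4 (overgrown, starved) and were the mean of two biological replicates.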", "values": [{"molecule": "CCOc1nc(C)ccc1-c1noc(-c2cccc(C)c2)n1", "survival and reproduction score": "4 (inactive)"}, {"molecule": "O=C(Nc1ccc(-c2noc(COc3ccccc3Cl)n2)cc1)c1ccccn1", "survival and reproduction score": "4 (inactive)"}, {"molecule": "COc1ccc(-c2noc(-c3ccc(C)c(C)c3)n2)cc1", "survival and reproduction score": "2 (inactive)"}, {"molecule": "Cc1cc(OCc2nc(-c3ccccn3)no2)cc(C)c1Cl", "survival and reproduction score": "4 (inactive)"}, {"molecule": "COC(=O)c1ccc(Cl)c(NC(=O)CSc2nnc(-c3ccc(Cl)cc3)o2)c1", "survival and reproduction score": "4 (inactive)"}, {"molecule": "Cc1ccc(-c2noc(COc3ccc(Cl)c(C)c3)n2)cc1", "survival and reproduction score": "4 (inactive)"}, {"molecule": "COc1ccc(Cl)cc1NC(=O)CSc1nnc(-c2ccc(Br)cc2)o1", "survival and reproduction score": "4 (inactive)"}, {"molecule": "CCOC(=O)c1ccc(NC(=O)c2ccccc2-c2nc(-c3cccc(C)c3)no2)cc1", "survival and reproduction score": "4 (inactive)"}, {"molecule": "Fc1ccc(OCc2nc(-c3ccc(Br)cc3)no2)cc1", "survival and reproduction score": "3 (inactive)"}, {"molecule": "Cc1ccc(OCc2nc(-c3ccc(Br)o3)no2)cc1C", "survival and reproduction score": "4 (inactive)"}, {"molecule": "O=C(CSc1nnc(-c2ccncc2)o1)Nc1cc(C(F)(F)F)ccc1Cl", "survival and reproduction score": "4 (inactive)"}, {"molecule": "Cc1ccccc1-c1noc(-c2ccc(F)cc2)n1", "survival and reproduction score": "4 (inactive)"}, {"molecule": "O=C(CSc1nnc(-c2cccc(Br)c2)o1)NC1CCCCC1", "survival and reproduction score": "4 (inactive)"}, {"molecule": "COc1ccccc1-c1nnc(SCC(=O)Nc2ccccc2Cl)o1", "survival and reproduction score": "4 (inactive)"}, {"molecule": "COC(=O)c1ccc(NC(=O)CSc2nnc(-c3ccc(Cl)cc3Cl)o2)cc1", "survival and reproduction score": "4 (inactive)"}, {"molecule": "Cc1ccc(-c2nnc(SCC(=O)Nc3cc(C)c(C)cc3Br)o2)cc1", "survival and reproduction score": "4 (inactive)"}, {"molecule": "Cc1[nH]c2ccc(-c3nnc(SCC(=O)NCc4ccc(F)cc4)o3)cc2c1C", "survival and reproduction score": "4 (inactive)"}, {"molecule": "CN(C)C(=O)c1ccccc1-c1nc(-c2ccc(Cl)cc2)no1", "survival and reproduction score": "4 (inactive)"}, {"molecule": "CC(Sc1nnc(-c2cccnc2)o1)C(=O)c1ccccc1", "note": "(centres undefined)", "survival and reproduction score": "4 (inactive)"}, {"molecule": "CC(Oc1ccc(C(C)(C)C)cc1)c1nc(-c2ccncc2)no1", "note": "(centres undefined)", "survival and reproduction score": "4 (inactive)"}, {"molecule": "CCSc1nnc(-c2ccc(Cl)cc2)o1", "survival and reproduction score": "0 (active)"}, {"molecule": "NC(=O)COc1ccccc1-c1nc(-c2ccccc2Cl)no1", "survival and reproduction score": "4 (inactive)"}, {"molecule": "Cc1ccc(OCc2nc(-c3ccc(F)cc3)no2)cc1C", "survival and reproduction score": "4 (inactive)"}, {"molecule": "Clc1cc(Br)ccc1OCc1nc(-c2ccccn2)no1", "survival and reproduction score": "4 (inactive)"}, {"molecule": "COc1cccc(-c2noc(-c3ccc(C)cc3)n2)c1", "survival and reproduction score": "0 (active)"}, {"molecule": "Cc1ccc(OC(C)c2nc(-c3cccnc3)no2)cc1", "note": "(centres undefined)", "survival and reproduction score": "4 (inactive)"}, {"molecule": "O=C(CSc1nnc(-c2cccc(Cl)c2)o1)N1CCCCC1", "survival and reproduction score": "4 (inactive)"}, {"molecule": "CCC(=O)Nc1ccccc1-c1nc(-c2ccncc2)no1", "survival and reproduction score": "1 (active)"}, {"molecule": "Cc1ccc(-c2nc(-c3ccccc3)no2)cc1C", "survival and reproduction score": "4 (inactive)"}, {"molecule": "c1cncc(-c2noc(COc3cccc4ccccc34)n2)c1", "survival and reproduction score": "4 (inactive)"}, {"molecule": "Cc1ccc(-c2nc(-c3ccc(Br)cc3)no2)cc1", "survival and reproduction score": "4 (inactive)"}, {"molecule": "CC(C)C(=O)Nc1ccccc1-c1nc(-c2ccccc2)no1", "survival and reproduction score": "4 (inactive)"}, {"molecule": "Cc1cc(Br)ccc1OCc1nc(-c2cccnc2)no1", "survival and reproduction score": "4 (inactive)"}, {"molecule": "COc1ccc(-c2noc(COc3ccccc3Cl)n2)cc1", "survival and reproduction score": "4 (inactive)"}, {"molecule": "CCN(CC)C(=O)CSc1nnc(-c2ccc(Br)cc2)o1", "survival and reproduction score": "4 (inactive)"}, {"molecule": "CC1CC(C)CN(C(=O)CSc2nnc(-c3cccc(Cl)c3)o2)C1", "note": "(centres undefined)", "survival and reproduction score": "4 (inactive)"}, {"molecule": "COc1ccc(-c2noc(COc3ccc(C)cc3C)n2)cc1", "survival and reproduction score": "4 (inactive)"}, {"molecule": "Clc1ccc(-c2nc(-c3ccccc3Br)no2)cc1", "survival and reproduction score": "3.5 (inactive)"}, {"molecule": "Clc1ccc(CSc2nnc(-c3ccc(Cl)cc3)o2)cc1", "survival and reproduction score": "4 (inactive)"}]}]}
